Compound activity as filed in PubChem.
Most compounds without a hit are left out; they make up all but 5.6% or so of the library.
Six1-Eya2 blk – Six1/Eya2 interaction inhibition; Q15475+O00167; AlphaScreen GST-Six1/His-Eya2 binding, biochemical; hits give low values; activity change, % (concentration not given with the values); actives 0.56% (n = 360,000); in the data active = activity change below about -65%; inconclusive = mostly about -30% to -63%
Target sequence (O00167 whole entry, looked up): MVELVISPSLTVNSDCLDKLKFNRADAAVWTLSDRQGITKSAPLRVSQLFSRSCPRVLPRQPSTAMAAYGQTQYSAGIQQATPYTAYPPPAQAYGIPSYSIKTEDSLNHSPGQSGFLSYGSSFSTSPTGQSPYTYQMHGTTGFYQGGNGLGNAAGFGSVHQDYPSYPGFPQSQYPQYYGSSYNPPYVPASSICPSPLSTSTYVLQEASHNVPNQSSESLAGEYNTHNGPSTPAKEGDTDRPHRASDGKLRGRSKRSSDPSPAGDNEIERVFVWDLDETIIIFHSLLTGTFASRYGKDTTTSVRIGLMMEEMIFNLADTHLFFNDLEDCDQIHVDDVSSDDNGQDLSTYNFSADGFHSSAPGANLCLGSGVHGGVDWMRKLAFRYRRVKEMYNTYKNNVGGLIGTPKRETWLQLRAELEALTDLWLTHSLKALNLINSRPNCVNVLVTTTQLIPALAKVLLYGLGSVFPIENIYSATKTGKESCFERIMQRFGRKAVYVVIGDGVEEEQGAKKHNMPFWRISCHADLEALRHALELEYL
Target sequence (Q15475 whole entry, looked up): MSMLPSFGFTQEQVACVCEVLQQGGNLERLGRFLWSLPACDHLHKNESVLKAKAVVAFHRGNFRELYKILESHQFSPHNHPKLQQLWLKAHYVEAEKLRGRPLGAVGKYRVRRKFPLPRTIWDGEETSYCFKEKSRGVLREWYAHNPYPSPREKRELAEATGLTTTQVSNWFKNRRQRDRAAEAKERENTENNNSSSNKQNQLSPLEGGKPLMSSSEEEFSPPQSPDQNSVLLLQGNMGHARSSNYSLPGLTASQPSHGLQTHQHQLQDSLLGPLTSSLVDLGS
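Six1/Eya2 binding was read as AlphaScreen signal after compounds were pinned into GST-Six1 plus His-tagged Eya2 (5X stock 250/500 nM) in pH 8.0 Tris/NaCl/TCEP buffer, beads added, then incubated 1 h, 37 C, dark.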
RORg inh – inhibitors of mouse ROR gamma transcriptional activity; AID 2551; Potency, µM (titrated, usually from 53.6 µM), for the others: top-dose activity change, negative = inhibition, usual class: inhibitors; Drosophila S2 Gal4-RORgamma UAS-luciferase reporter, 20 h; actives 5.4% (n = 310,000); also: potency is read from the fitted curve at half-maximal effect; nearly all actives have a fitted effect of over 60% in size
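Compounds are pin-transferred onto Drosophila Schneider cells expressing a copper-inducible Gal4–ROR gamma transactivation domain fusion. After 1 hr, copper sulfate is added to 700 uM final; luciferase is read 20 hr later.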
Gal4-VP16 FLuc – counter-screen for ROR gamma inhibitors: Gal4-VP16 reporter; Drosophila S2 Gal4-VP16 UAS-luciferase, luminescence, 20 h; Potency, µM (series often up to 53.6 µM), without a hit: top-dose activity, negative = inhibition, most hits filed as inhibitors; actives 3.5% (n = 310,000); AID 2546;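 also: Gal4-VP16 expression switched on by copper sulfate through the metallothionein promoter; potency is read from the fitted curve at half-maximal effect; nearly all actives have a fitted effect of over 50% in size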
PKM2 activator – PKM2 (human) enzyme activation. purified PKM2, Kinase-Glo ATP luminescence, activation; response scale: 0% is enzyme alone, no compound. Potency, µM (titrated, usually from 57.5 µM), without a hit: at the top dose activation, most hits filed as activators. actives 0.34% (n = 260,000). AID 1631; also: potency is read from the fitted curve at half-maximal effect; nearly all actives have a fitted effect of over 55% in size
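Kinase-Glo luminescence reports ATP generated from ADP (0.1 mM) and PEP (0.5 mM) by purified hPK-M2 after 1 h at room temperature, pH 7.2 imidazole buffer; intermediate enzyme activity allows detecting inhibitors and activators.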
CtBP-E1A blk – blocks the CtBP interaction with E1A. AlphaScreen GST-E1A/His-CtBP binding, 1536-well; hits give low values. activity change, % (concentration not given with the values). actives 0.49% (n = 340,000); in the data active = activity change below about -65%; inconclusive = mostly about -30% to -63%
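AlphaScreen with 125 nM GST-E1A and 125 nM His-CtBP (5X stocks) in Tris pH 8.0, 300 mM NaCl, BSA, Tween 20, TCEP. Compounds preincubated 2 h at 37 deg C, then glutathione donor/nickel acceptor beads added for 1 h at 37 deg C in dark.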
Starred values were filed as active, the others as inactive; ? = inconclusive; / = no result shown; [ ] = another dose, or the depositor's remark. Unless noted, calls follow the shape of the dose curve; as a rule, active = well fitted curve in the direction sought with a large enough effect; inconclusive = small, poorly fitted or top-dose-only effect, or another doubt; inactive = no such curve, though single readings can be large; an effect the other way counts as inactive or inconclusive. % is scaled to controls: 0 for no effect and ±100 for the full control effect.

SMILES	Six1-Eya2 blk	RORg inh	Gal4-VP16 FLuc	PKM2 activator	CtBP-E1A blk
Cc1oc2cc3oc(=O)c(CCC(=O)N4C[C@H]5C[C@@H](C4)c4cccc(=O)n4C5)c(C)c3cc2c1C	-11	-4%	-13%	-5%	5
CSc1nc2ccc(NC(=O)c3ccccn3)cc2s1	5	?	?	-24%	-4
CN(C(=O)c1ccccc1C(=O)OCC(=O)c1ccc(Br)cc1)c1ccccc1	-1	/	/	/	-15
CCc1cc2cc(C)ccc2nc1SCC(=O)N1CCN(C(=O)c2ccco2)CC1	0	40%	-2%	10%	-9
O=C(c1ccc([N+](=O)[O-])cc1)N1CCOCC1	2	/	/	/	2
O=C(Nc1cccc2ccccc12)NC(Cc1ccccc1)C(=O)O (stereo not drawn)	-8	11%	1%	/	-17
Cc1ccc(NC(=O)CSc2nnc(-c3ccccc3C)o2)cc1C	4	14µM*	?	3%	-9
CC1=NN(c2cccc(C(=O)O)c2)C(=O)/C1=C\C=C/c1ccccc1	4	1.1µM*	3.5µM*	8%	2
Cc1ccc2oc(-c3ccccc3)nc2c1	44	?	?	-5%	17
Cc1ccc(NC(=O)C2CSC3(C)CCC(=O)N23)cc1S(=O)(=O)N1CCCCCC1 (stereo not drawn)	15	/	/	/	0
Cc1cc(N(C)N)nc(NC(=O)NS(=O)(=O)c2ccccc2Cl)n1	-74*	-42%	0%	/	-94*
CNC(=S)NNC(=O)c1sc2cc(C(F)(F)F)cnc2c1-c1ccccn1	-4	1.1µM*	-18%	-3%	-24
COc1ccccc1S(=O)(=O)N1CCNC(=O)C1	2	/	/	/	9
CN(C(=O)CSc1nc2ccc(Cl)cc2[nH]1)C1CCS(=O)(=O)C1 (stereo not drawn)	5	/	/	/	/
Cc1ccc(S(=O)(=O)N(C)C)cc1NC(=O)CCc1ccccc1	4	-4%	-1%	6%	6
Cc1cc[n+](-c2ccccc2)c2ccccc12	2	28%	11µM*	-2%	2
COc1ccc2c(c1)O/C(=C\c1ccco1)C2=O	10	29%	-3%	15%	3
Cc1cccc(N(CC(=O)N2CCCCCC2)S(C)(=O)=O)c1	-5	8%	5%	-5%[11.5 µM]	/
CCN(CC)C(=O)c1sc(NC(=O)Cc2ccc(OC)cc2)c(C#N)c1C	-1	23%	2%	-19%	-1
CCOC(=O)[C@H]1[C@H]2COc3ccc(C)cc3[C@@H]2N2C(=O)c3ccccc3NC(=O)[C@@]12C	-3	/	/	/	1
CCOC(=O)C1(CCc2ccccc2)CCN(Cc2nccn2CC)CC1	-1	7.1µM*	11µM*	-2%	6
C/C(=N\NC(=O)c1cc(-c2cccs2)nc2ccccc12)c1ccccn1	-82*	0.1µM*	0.56µM*	1%	-86*
S=C1NCCc2ccccc2C1c1ccccc1 (stereo not drawn)	-26	0.22µM*	0.16µM*	-2%	-17
CC(=O)Oc1ccc(N2C(=O)C3C(C2=O)C(C(=O)c2ccc(Cl)cc2)N2CCCC32)cc1 (stereo not drawn)	-21	-8%	14µM*	-18%	-3
CCOC(=O)c1c2c3c(cccc3n(C)c1=O)C(=O)c1ccccc1-2	-69*	-17%	-15%	2%	-83*
SMILES	Six1-Eya2 blk	RORg inh	Gal4-VP16 FLuc	PKM2 activator	CtBP-E1A blk
CC(=O)/C=C1\OCc2ccccc21	6	/	/	/	-5
CC1=C(C(=O)Nc2ccccc2C(F)(F)F)C(c2sccc2C)NC(=S)N1 (stereo not drawn)	-4	20µM*	-2%	1%	0
CCOC(=O)C1=NN(C(=O)c2ccccc2)C(O)(c2ccc(C)cc2)C1 (stereo not drawn)	2	10µM*	28µM*	14%	-2
CC(c1ccccc1)n1c(-c2ccccc2F)n[nH]c1=S (stereo not drawn)	0	7.1µM*	6.3µM*	8%[11.5 µM]	-5
CCOC(=O)c1c(-c2cccs2)csc1NC(C)=O	11	31%	4%	25%	1
COC(=O)[C@H](CC(C)C)NCc1cccc(CN[C@@H](CC(C)C)C(=O)OC)c1	10	-19%	-2%	2%	14
Cc1ccc(S(=O)(=O)Nc2ccc(NC(=O)c3ccc(F)cc3)cc2)cc1	26	10%	-9%	0%	/
